# Experimental data taken from PubChem BioAssay (NCATS).
# Unmarked numbers belong to inactive results. Records with an inconclusive call do not appear. Where a call stands in place of a potency, no number is given. The source made the active and inactive calls. Unless noted, calls follow the shape of the dose curve; as a rule, active = well fitted curve in the direction sought with a large enough effect; inconclusive = small, poorly fitted or top-dose-only effect, or another doubt; inactive = no such curve, though single readings can be large; an effect the other way counts as inactive or inconclusive.
# Experiments:
# [1] = molecular target: Cytochrome P450 3A4 (Homo sapiens) (UniProt P08684); experiment: qHTS Assay for Activators of Cytochrome P450 3A4 (AID 885); also: nearly all actives have a fitted effect of over 65% in size
# Sequence of Cytochrome P450 3A4 (Homo sapiens) (P08684 whole entry, looked up): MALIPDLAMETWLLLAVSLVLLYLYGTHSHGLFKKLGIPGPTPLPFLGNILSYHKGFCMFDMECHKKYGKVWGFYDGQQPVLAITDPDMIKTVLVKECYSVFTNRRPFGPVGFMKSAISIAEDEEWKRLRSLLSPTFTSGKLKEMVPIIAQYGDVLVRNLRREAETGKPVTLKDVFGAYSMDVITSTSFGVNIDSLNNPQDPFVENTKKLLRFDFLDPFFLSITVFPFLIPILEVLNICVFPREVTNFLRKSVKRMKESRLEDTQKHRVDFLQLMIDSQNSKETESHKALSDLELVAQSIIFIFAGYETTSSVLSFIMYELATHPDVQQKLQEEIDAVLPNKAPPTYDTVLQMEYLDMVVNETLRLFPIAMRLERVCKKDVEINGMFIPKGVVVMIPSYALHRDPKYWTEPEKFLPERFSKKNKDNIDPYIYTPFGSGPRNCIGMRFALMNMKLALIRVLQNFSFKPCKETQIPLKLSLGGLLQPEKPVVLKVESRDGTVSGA
# Outline: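 20nM CYP3A4 + 25uM Luciferin-PPXE (=KM), 200mM KPO4; cpd 10 min RT; NADPH regen, 60 min RT; stop w/ detection buffer, 20 min; luminescence. Normalized to 57 uM ketoconazole.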
# [2] = molecular target: Cytochrome P450 2D6 (Homo sapiens) (UniProt P10635); experiment: qHTS Assay for Inhibitors and Substrates of Cytochrome P450 2D6 (AID 891); settings: recombinant CYP2D6, luciferin-ME EGE luminescence; also: potency is read from the fitted curve at half-maximal effect; nearly all actives have a fitted effect of over 60% in size
# Sequence of Cytochrome P450 2D6 (Homo sapiens) (P10635 whole entry, looked up): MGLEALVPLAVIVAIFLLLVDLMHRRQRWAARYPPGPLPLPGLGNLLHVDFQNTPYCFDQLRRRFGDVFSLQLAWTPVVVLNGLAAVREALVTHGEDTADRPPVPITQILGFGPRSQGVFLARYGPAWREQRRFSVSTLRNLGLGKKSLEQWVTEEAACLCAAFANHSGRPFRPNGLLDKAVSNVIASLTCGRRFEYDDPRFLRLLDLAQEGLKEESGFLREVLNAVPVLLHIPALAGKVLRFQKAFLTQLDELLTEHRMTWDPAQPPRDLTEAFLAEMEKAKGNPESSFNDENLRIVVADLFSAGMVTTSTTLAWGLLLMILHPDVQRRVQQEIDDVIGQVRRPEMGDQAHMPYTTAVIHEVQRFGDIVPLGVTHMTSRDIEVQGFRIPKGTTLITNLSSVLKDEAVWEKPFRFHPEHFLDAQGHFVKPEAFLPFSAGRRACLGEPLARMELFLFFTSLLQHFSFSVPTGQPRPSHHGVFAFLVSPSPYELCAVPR
# Outline: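 Human CYP2D6 (5 nM) with 30 uM Luciferin-ME EGE (at Km) in 100 mM KPO4, compound preincubated 10 min, then NADPH regeneration system for 60 min at room temperature. Luciferin read by luminescence; normalized to 1.43 uM quinidine.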
# [3] = molecular target: Cytochrome P450 3A4 (Homo sapiens) (UniProt P08684); experiment: qHTS Assay for Inhibitors and Substrates of Cytochrome P450 3A4 (AID 884); also: nearly all actives have a fitted effect of over 50% in size
# Outline: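 20 nM human CYP3A4 with 25 uM Luciferin-PPXE (at KM) in 200 mM KPO4, preincubated 10 min with compound; NADPH regeneration started a 60 min RT reaction. Luciferin detected by luminescence, normalized to 57 uM ketoconazole as full inhibition.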
# [4] = Cellular Toxicity (caspase-3) HepG2 (AID 654);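 also: cells exposed to compound for 16 hours before reading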
# Outline: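 Cells plated 5 hr at 37 °C, compound added, incubated 16 hr at 37 °C. Caspase-Glo 3/7 reagent followed, 20 min at room temperature, then luminescence read. Activation scored as signal increase; AC50 from Hill fit.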
# [5] = Cellular Toxicity (caspase-3) HUV-EC-C (AID 656)
# Outline: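 Luminescent Caspase-Glo 3/7 readout after 16 h, 37 °C compound exposure of HUV-EC-C endothelial cells, 1000 per well, complete medium. AC50 derived by Hill fitting, with DMSO as baseline and 100 uM tamoxifen as full activation.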
# [6] = Cellular Toxicity (caspase-3) SHSY5Y (AID 657)
# Outline: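 Luminescent Caspase-Glo 3/7 read-out, 1 hr room temperature, follows 16 hours of compound treatment of SH-SY5Y cells at 37 °C. Normalization: DMSO basal, 10 uM staurosporine as 100%; AC50 values from Hill-equation concentration-response fits.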
# [7] = Cellular Toxicity (caspase-3) BJ (AID 658)
# Outline: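 BJ human foreskin fibroblasts, 1000 cells/well, treated 16 hours at 37 °C in complete medium; caspase 3/7 activity by Caspase-Glo luminescence after 1 hr at room temperature. Normalized to DMSO and 10 uM staurosporine; AC50 from Hill fits.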
# [8] = Cellular Toxicity (caspase-3) MRC-5 (AID 659)
# Outline: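 MRC-5 human normal lung fibroblasts, 1500 cells/well, treated 16 h at 37 °C in complete medium. Caspase 3/7 measured by Caspase-Glo luminescence after 1 h at room temperature. Normalized to DMSO and 10 uM staurosporine; AC50 from Hill fit.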
# [9] = Cellular Toxicity (caspase-3) Mesangial (AID 660);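 also: combined caspase 3 and 7 activity read by Caspase-Glo luminescence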
# Outline: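 Mesangial cells, 1000/well, 5 h settle at 37 °C; compound 16 h, 37 °C; Caspase-Glo 3/7 reagent 20 min RT; luminescence. Norm.: DMSO = 0%, tamoxifen 100 uM = 100%. AC50, Hill fit.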
# [10] = Cellular Toxicity (caspase-3) SK-N-SH (AID 661)
# Outline: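 Human neuroblastoma SK-N-SH, 1500 cells/well, 5 hr pre-incubation, then compound 16 hr, 37 °C. Caspase-Glo 3/7 reagent, 1 hr RT, luminescence. Norm. to DMSO/10 uM staurosporine; Hill-fit AC50.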
# [11] = Cellular Toxicity (caspase-3) H-4-II-E (AID 663); settings: Potency: caspase-3 activation; also: potency is read from the fitted curve at half-maximal effect;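 as to caspase-3 activation: cells exposed to compound for 16 hr before readout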
# Outline: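 Rat hepatoma H-4-II-E cells (1500/well) plated 5 hr, then exposed to compound titrations for 16 hr at 37 °C. Caspase-Glo 3/7 luminescence read after 20 min at RT; data normalized to DMSO and 100 uM tamoxifen, AC50 from Hill fits.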
# [12] = Cellular Toxicity (caspase-3) Hek293 (AID 664);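 also: cells exposed to compound for 16 h at 37 °C before readout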
# Outline: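 Cells plated, 5 hr at 37 °C; compounds added; 16 hr at 37 °C; Caspase-Glo 3/7 reagent, 20 min RT; luminescence read. Activation expressed relative to DMSO and 100 uM tamoxifen, AC50 by Hill model.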
# [13] = Cellular Toxicity (caspase-3) N2a (AID 665);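 also: compound exposure lasted 16 h at 37 °C before readout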
# Outline: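 N2a cells, 1500/well, 5 h settle at 37 °C; cpd 16 h, 37 °C; Caspase-Glo 3/7, 1 h RT; luminescence. Norm: DMSO = 0, 10 uM staurosporine = 100%. AC50, Hill fit.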
# [14] = Cellular Toxicity (caspase-3) NIH 3T3 (AID 666);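 also: caspase signal read after 16 h compound exposure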
# Outline: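 Luminescence from aminoluciferin released by caspase-3/7 cleavage of a peptide substrate served as read-out. Mouse fibroblast NIH 3T3 cells were exposed to compounds over a concentration range for 16 hours, and AC50 values came from standard Hill modelling.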
# [15] = Cellular Toxicity (caspase-3) Renal Proximal Tubule (AID 667);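 also: cells exposed to compound for 16 hours at 37 °C before detection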
# Outline: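 Caspase 3/7 activation measured by luminescent aminoluciferin release in primary rat proximal tubule cells after 16 hr compound exposure at 37 °C. AC50 from Hill-fitted concentration-response, scaled between DMSO and 10 uM staurosporine.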
# [16] = Cellular Toxicity (caspase-3) Jurkat (AID 655); settings: Jurkat caspase-3 activation, luminescence, DMSO = 0%, tamoxifen = 100%; at 92.2 µM (top of the series);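 also: cells exposed to compound for 16 h at 37 °C before reading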
# Outline: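 Luminescent Caspase-Glo 3/7 read-out (20 min, room temperature) after 16 h compound treatment at 37 C of 5000 Jurkat cells per well. AC50 derived by Hill-equation fitting, scaled between DMSO basal and 100 uM tamoxifen stimulation.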
# [17] = molecular target: Cytochrome P450 2C9 (Homo sapiens) (UniProt P11712); experiment: qHTS Assay for Inhibitors and Substrates of Cytochrome P450 2C9 (AID 883); also: nearly all actives have a fitted effect of over 60% in size
# Sequence of Cytochrome P450 2C9 (Homo sapiens) (P11712 whole entry, looked up): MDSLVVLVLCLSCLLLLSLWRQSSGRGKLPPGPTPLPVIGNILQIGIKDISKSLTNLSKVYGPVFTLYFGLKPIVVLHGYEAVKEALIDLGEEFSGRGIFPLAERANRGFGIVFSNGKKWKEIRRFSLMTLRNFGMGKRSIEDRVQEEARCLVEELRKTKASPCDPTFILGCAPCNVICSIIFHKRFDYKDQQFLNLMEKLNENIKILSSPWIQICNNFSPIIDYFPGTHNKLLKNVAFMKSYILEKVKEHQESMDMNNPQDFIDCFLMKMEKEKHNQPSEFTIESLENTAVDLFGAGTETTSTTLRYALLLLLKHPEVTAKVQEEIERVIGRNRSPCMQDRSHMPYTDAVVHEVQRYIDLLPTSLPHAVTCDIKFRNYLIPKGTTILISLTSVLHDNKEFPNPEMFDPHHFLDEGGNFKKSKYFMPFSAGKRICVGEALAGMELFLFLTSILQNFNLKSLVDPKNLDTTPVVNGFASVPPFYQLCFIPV
# Outline: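 Signal: luciferase luminescence reporting luciferin produced by CYP2C9. Conditions: 10nM enzyme, Luciferin-H 100uM at KM, 25mM KPO4, 37C, 60 min NADPH-driven reaction. Reference: 57uM sulphaphenazole as 100% inhibition.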
# [18] = molecular target: 3',5'-cyclic-AMP phosphodiesterase 4B (Homo sapiens) (UniProt Q07343); experiment: qHTS Assay for Inhibitors of PDE-IV (AID 607; active = well fitted activation curve with a large enough effect in the main read-out, with a control signal flat, not every such curve was filed as active)
# Sequence of 3',5'-cyclic-AMP phosphodiesterase 4B (Homo sapiens) (Q07343 whole entry, looked up): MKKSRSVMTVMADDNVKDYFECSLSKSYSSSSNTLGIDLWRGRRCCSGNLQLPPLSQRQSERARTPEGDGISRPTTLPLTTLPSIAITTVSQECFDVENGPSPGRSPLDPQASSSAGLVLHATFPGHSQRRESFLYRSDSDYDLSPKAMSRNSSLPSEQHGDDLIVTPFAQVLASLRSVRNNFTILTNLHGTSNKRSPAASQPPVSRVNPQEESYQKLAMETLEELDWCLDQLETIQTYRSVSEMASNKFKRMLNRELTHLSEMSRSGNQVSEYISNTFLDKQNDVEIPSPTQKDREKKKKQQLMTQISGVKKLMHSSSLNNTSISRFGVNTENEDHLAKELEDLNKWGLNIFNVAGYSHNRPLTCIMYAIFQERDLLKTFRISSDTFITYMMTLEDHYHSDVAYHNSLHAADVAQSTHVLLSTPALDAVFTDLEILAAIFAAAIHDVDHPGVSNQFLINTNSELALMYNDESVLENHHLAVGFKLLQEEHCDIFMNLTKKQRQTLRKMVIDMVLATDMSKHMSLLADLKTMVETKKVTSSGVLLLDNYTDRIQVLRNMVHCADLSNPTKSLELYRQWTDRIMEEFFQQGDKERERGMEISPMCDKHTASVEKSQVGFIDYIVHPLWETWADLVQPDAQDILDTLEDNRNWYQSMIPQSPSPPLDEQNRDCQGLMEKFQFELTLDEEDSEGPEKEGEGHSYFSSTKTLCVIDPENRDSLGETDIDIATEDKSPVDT
# Outline: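 ACTOne HEK293 cells carry a modified cAMP-gated CNG channel and express endogenous PDE4; plated 1000 cells/well, compounds up to 22.9 uM final. Membrane-potential dye fluorescence (ex 535/em 590) was read; parental cells received 10 uM forskolin + 100 uM RO 20-1724.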
smiles,measurement,setting,value
Cc1c(-c2ccccc2)oc2c(C(=O)OCCN3CCCCC3)cccc2c1=O,outcome,[1],inactive
same,Potency,[2],7.94 µM (active)
CC(C(=O)O)c1cccc(Oc2ccccc2)c1 (stereo not drawn),Potency,[3],inactive
C=C[C@H]1CN2CC[C@H]1C[C@@H]2[C@@H](O)c1ccnc2ccc(OC)cc12,outcome,[4],inactive
same,outcome,[5],inactive
same,outcome,[6],inactive
same,outcome,[7],inactive
same,outcome,[8],inactive
same,outcome,[9],inactive
same,outcome,[10],inactive
same,Potency,[11],inactive
same,outcome,[12],inactive
same,outcome,[13],inactive
same,outcome,[14],inactive
same,outcome,[15],inactive
COP(=O)(OC)OC(c1ccc(Cl)cc1)P(=O)(OC)OC (stereo not drawn),Potency,[3],inactive
CCCCc1cc2ccccc2c(OCCN(C)C)n1,Potency,[2],2 µM (active)
NCCNc1cccc2ccccc12,outcome,[4],inactive
same,caspase-3 activation,[16],6.22%
same,outcome,[5],inactive
same,outcome,[6],inactive
same,outcome,[7],inactive
same,outcome,[8],inactive
same,outcome,[9],inactive
same,outcome,[10],inactive
same,Potency,[11],inactive
same,outcome,[12],inactive
same,outcome,[13],inactive
same,outcome,[14],inactive
same,outcome,[15],inactive
same,Potency,[3],inactive
CN(C)C(=O)Nc1ccc(Cl)c(Cl)c1,Potency,[3],inactive
COc1ccc(CN(CCN(C)C)c2ncccn2)cc1,Potency,[3],inactive
COc1ccccc1N1CCN(CCCCNC(=O)c2ccc(-c3ccc(C(C)=O)cc3)cc2)CC1,Potency,[17],inactive
NC(=O)c1ccccc1O,outcome,[4],inactive
same,caspase-3 activation,[16],-0.838%
same,outcome,[5],inactive
same,outcome,[6],inactive
same,outcome,[7],inactive
same,outcome,[8],inactive
same,outcome,[9],inactive
same,outcome,[10],inactive
same,Potency,[11],inactive
same,outcome,[12],inactive
same,outcome,[13],inactive
same,outcome,[14],inactive
same,outcome,[15],inactive
same,Potency,[3],inactive
CN(C)CCOC(c1ccc(Cl)cc1)c1ccccn1 (stereo not drawn),Potency,[3],inactive
O=c1[nH]c(=O)n([C@H]2C[C@H](O)[C@@H](CO)O2)cc1F,Potency,[3],inactive
CCN(CC)CCOc1ccc2c(c1)C(=O)c1cc(OCCN(CC)CC)ccc1-2,Potency,[3],inactive
CCC(Cc1c(I)cc(I)c(N)c1I)C(=O)O (stereo not drawn),Potency,[3],inactive
COc1ccc(-c2cc(C(F)F)nn2-c2ccc(S(N)(=O)=O)cc2)cc1F,Potency,[3],inactive
C[N+]12CCC(CC1)C(OC(=O)C(O)(c1ccccc1)c1ccccc1)C2 (stereo not drawn),Potency,[3],inactive
Cc1ncc(CO)c(C=O)c1O,Potency,[3],inactive
CCCCCN=C(N)N/N=C/c1c[nH]c2ccc(OC)cc12,Potency,[3],inactive
CCOc1ccccc1C(N)=O,outcome,[4],inactive
same,caspase-3 activation,[16],-0.33%
same,outcome,[5],inactive
same,outcome,[6],inactive
same,outcome,[7],inactive
same,outcome,[8],inactive
same,outcome,[9],inactive
same,outcome,[10],inactive
same,Potency,[11],inactive
same,outcome,[12],inactive
same,outcome,[13],inactive
same,outcome,[14],inactive
same,outcome,[15],inactive
same,Potency,[3],inactive
CCc1cc(Cl)c(OC)c(C(=O)NC[C@@H]2CCCN2CC)c1O,outcome,[18],inactive
same,Potency,[2],0.0501 µM (active)
C/C=C/c1ccc(O)c(OC)c1,outcome,[4],inactive
same,caspase-3 activation,[16],1.5%
same,outcome,[5],inactive
same,outcome,[6],inactive
same,outcome,[7],inactive
same,outcome,[8],inactive
same,outcome,[9],inactive
same,outcome,[10],inactive
same,Potency,[11],inactive
same,outcome,[12],inactive
same,outcome,[13],inactive
same,outcome,[14],inactive
same,outcome,[15],inactive
same,Potency,[3],inactive
CCN(CC)CCOC(=O)C(Cc1cccc2ccccc12)CC1CCCO1 (stereo not drawn),outcome,[1],inactive
CCCCC(CC)CN1CN(CC(CC)CCCC)CC(C)(N)C1 (stereo not drawn),Potency,[3],inactive
CC(=O)NCCCCCC(=O)O,Potency,[3],inactive
CCCCC(CC)COC(=O)c1ccc(N(C)C)cc1 (stereo not drawn),outcome,[4],inactive
same,caspase-3 activation,[16],1.94%
same,outcome,[5],inactive
same,outcome,[6],inactive
same,outcome,[7],inactive
same,outcome,[8],inactive
same,outcome,[9],inactive
same,outcome,[10],inactive
same,Potency,[11],inactive
same,outcome,[12],inactive
same,outcome,[13],inactive
same,outcome,[14],inactive
same,outcome,[15],inactive
CC(=O)NO,Potency,[3],inactive
COc1cc([C@H]2Oc3cc([C@H]4Oc5cc(O)cc(O)c5C(=O)[C@@H]4O)ccc3O[C@@H]2CO)ccc1O,outcome,[4],inactive
same,caspase-3 activation,[16],7.36%
same,outcome,[5],inactive
same,outcome,[6],inactive
same,outcome,[7],inactive
same,outcome,[8],inactive
same,outcome,[9],inactive
same,outcome,[10],inactive
same,Potency,[11],31.6 µM (active)
same,outcome,[12],inactive
same,outcome,[13],inactive
same,outcome,[15],inactive
O=C(O)CCNC(=O)c1ccccc1,Potency,[3],inactive
O=C(O)P(=O)(O)O,Potency,[3],inactive
Oc1ccc(Cl)cc1Cc1cc(Cl)ccc1O,caspase-3 activation,[16],86% (active)
same,outcome,[5],inactive
same,outcome,[6],inactive
same,outcome,[7],inactive
same,outcome,[8],inactive
same,outcome,[9],inactive
same,outcome,[10],inactive
same,Potency,[11],inactive
same,outcome,[13],inactive
same,outcome,[14],inactive
same,outcome,[15],inactive
